# Assay outcomes deposited in PubChem BioAssay by National Center for Advancing Translational Sciences (NCATS).
# DNA Pol III inh: DNA polymerase III holoenzyme inhibition | reconstituted DNA polymerase III holoenzyme replication, biochemical | hit rate 0.25% among 71,000 | Potency, µM (doses to about 57.1 µM), without a hit: at the highest dose activity change, negative = inhibition; note: potency is the fitted concentration of half-maximal effect; % is set by controls: 0 for no effect and ±100 for the full control effect
#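 Reconstituted *E. coli* holoenzyme (0.35 nM Pol III, 1 nM beta, 154 nM SSB, 2 nM primase) was preincubated with compound for 15 min at RT. Synthesis on 1.4 nM ssM13Gori ran 35 min, then was stopped with PicoGreen/EDTA and read as dsDNA fluorescence.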
# ERK AVP block: inhibitors of vasopressin-stimulated ERK signaling pathway | HEK293-V1b, vasopressin-stimulated pERK AlphaScreen | Potency, µM (highest dose often 57.5 µM), inactives show at the highest dose activity, negative = inhibition, actives largely listed as inhibitors | hit rate 0.99% among 72,000; note: potency is the fitted concentration of half-maximal effect; % is set by controls: 0 for no effect and ±100 for the full control effect; nearly all actives have a fitted effect of over 55% in size
#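 Phosphorylated ERK1/2 detected via AlphaScreen bead proximity in lysates of V1b-expressing HEK293 cells given 25 nM vasopressin for 5 min after 30 min compound exposure (37 °C). AC50 from Hill equation; basal DMSO 0%, vasopressin 100%.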
# TsaE inh: inhibitors of E. coli YjeE (TsaE). P0AF67. Potency, µM. hit rate 0.05% among 71,000. purified YjeE enzyme, qHTS inhibition assay
#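 Purified YjeE (10 uM) with BODIPY Texas Red-labeled ADP probe (2 uM); compounds pin-transferred, 15 min at room temperature. Binding inhibition read as decreased fluorescence polarization; ADP titration as control.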
# BRCT inh red: disrupts BRCA1 BRCT binding to phosphoprotein, red fluorophore readout; P38398; BRCT-phosphopeptide binding, red fluorescence polarization; Potency, µM (top dose mostly 76.9 µM), for the others: top-dose activity change, negative = inhibition, hits mostly inhibitors; hit rate 0.03% among 75,000; AID 892; note: % is set by controls: 0 for no effect and ±100 for the full control effect
#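 Rhodamine-labelled pBACH1 10-mer (100 nM) bound to BRCT domain (100 nM) at pH 7.3; compounds incubated 12 min room temperature, polarization read. Free peptide defines full inhibition; unlabelled decapeptide titrated as control.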
# BRCT inh green: blocks human BRCA1 BRCT binding to phosphopeptide, green readout | BRCA1 BRCT-phosphopeptide binding, green fluorescence polarization | Potency, µM (highest dose often 76.9 µM), for inactives: top-dose activity change, negative = inhibition, most hits filed as inhibitors | hit rate 0.05% among 75,000 | AID 875;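 note: potency is the fitted concentration of half-maximal effect; plate controls were peptide without protein for full effect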
#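 Fluorescence polarization: His-tagged BRCT (~35 kDa BRCA1 C-terminus, 250 nM) bound to 100 nM fluorescein-labeled phosphorylated 10-aa BACH1 peptide, pH 7.3 phosphate buffer with DTT and Tween 20. Compounds incubated 12 min at room temperature; inhibition read as lowered polarization.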
# * = called active by the depositor; i = inactive; ? = inconclusive; nt = not tested or not shown; ! = not confirmed by another sample; [ ] = dose if it differs, or a comment. Shown are actives, neighbours in structure and some others; about 1.2% of the full set was active somewhere. Calls come from the whole dose curve; as a rule, active = well fitted curve in the direction sought with a large enough effect; inconclusive = small, poorly fitted or top-dose-only effect, or another doubt; inactive = no such curve, though single readings can be large; an effect the other way counts as inactive or inconclusive.
SMILES,DNA Pol III inh,ERK AVP block,TsaE inh,BRCT inh red,BRCT inh green
Cn1c(O)c(N=N/C(=N/c2ccccn2)c2ccccn2)c2cc(Br)ccc21,nt,nt,nt,-1.3%,-4.8%
CN(C)/C=N/c1sc2c(c1C#N)CCC2,-2.9%,-9.7%,i,0.8%,-1.8%
O=C(Nc1ccc(N2CCN(C(=O)c3ccccc3)CC2)c(Cl)c1)c1ccco1,3.8%,?,i,0.1%,2.8%
CC1=C(C(=O)O)N2C(=O)C(NC(=O)C(N)c3ccccc3)C2SC1 (configuration not stated),nt,-12.1%,nt,-1.2%,-2.4%[3.08 µM]
CCC(=O)c1ccc(N2CCN(C(=O)COc3ccc(F)cc3)CC2)c(F)c1,-2.2%[11.4 µM],3.16µM*,i,0.0%,-1.1%
C[C@H]1[C@H](C)CC[C@]2(C(=O)O)CC[C@]3(C)C(=CC[C@@H]4[C@]5(C)C[C@H](O)[C@@H](O)[C@@](C)(CO)[C@@H]5[C@H](O)C[C@@]43C)[C@H]12,-3.7%[11.4 µM],3.9%[11.5 µM],i,1.0%[15.4 µM],0.7%[15.4 µM]
Cc1nc2ncnn2c(N2CCN(C(c3ccccc3)c3ccccc3)CC2)c1C,-7.2%,25.1µM*,?,0.1%,10.6%
COc1ccc(CNc2ncncc2-c2cccc(C#N)c2)c(OC)c1,-4.9%,?,i,-0.6%,-2.0%
COc1ccc(S(=O)(=O)c2ccc(OC)c(OC)c2)cc1OC,-3.6%,15.8µM*,i,-0.1%,0.7%
O=C(Oc1ccc(-c2cn3c(n2)SCC3)cc1)c1ccccc1,1.4%,15.8µM*,i,-4.2%,-2.2%
CCOC(=O)C(C(=O)OCC)c1cc(Br)c2noc3c2c1C(=O)c1ccccc1-3,-7.7%,25.1µM*,i,-5.5%,12.2%
c1ccc2c(c1)nc(NCC1CCCO1)c1nnnn12 (configuration not stated),-4.7%,-25.3%,i,-0.7%,-2.8%
CN(C)c1ccc(/C=C2/C(=O)Nc3ccccc32)cc1,-7.5%,15.8µM*,i,-4.6%,13.8%
CCCC(c1nnnn1Cc1cccs1)N1CCN(C2CCCC2)CC1 (configuration not stated),-1.7%,2.8%,i,0.5%,0.2%
Nc1ncnc2c1ncn2[C@@H]1O[C@@H](COP(=O)(O)OP(=O)(O)OP(=O)(O)OP(=O)(O)OC[C@@H]2O[C@@H](n3cnc4c(N)ncnc43)[C@@H](O)[C@H]2O)[C@H](O)[C@@H]1O,-6.8%,-6.5%,50.1µM*,-1.7%,-1.1%
CCOC(=O)c1ccc2c(c1)C1C=CCC1C(C(=O)O)N2 (configuration not stated),15.8µM*,-22.8%,i,?,-29.0%
C=C1CC[C@H]2C(C)(C)[C@H](O)CC[C@]2(C)[C@@H]1COc1ccc2ccc(=O)oc2c1,-5.8%,nt,i,nt,nt
COc1ccccc1NC(=O)CSc1ncnc2c1oc1ccccc12,-6.4%,6.1%,i,-0.5%,-1.6%
COC(=O)c1[nH]c2cc(OC)c(OC)cc2c1NC(=O)CN1CCN(Cc2ccccc2)CC1,0.5%,10µM*,i,-2.3%,-1.1%
CC(=O)OCC(=O)[C@@]1(O)CC[C@@H]2[C@@H]3CCC4=CC(=O)CC[C@@]4(C)[C@H]3C(=O)C[C@]21C,1.6%,nt,i,nt,nt
O=C(COC(=O)CCCc1c[nH]c2ccccc12)Nc1ccc2c(c1)OCO2,-1.9%,39.8µM*,i,-1.6%,-4.4%
O=C1OC2(c3cc(Br)c(O)c(Br)c3Oc3c2cc(Br)c(O)c3Br)c2c(Cl)c(Cl)c(Cl)c(Cl)c21,78.0%,?,39.8µM*,2.51µM*,?
CC(C)C(c1nnnn1Cc1ccco1)N1CCN(C2CCCC2)CC1 (configuration not stated),-1.4%,12.9%,i,-0.1%,-0.1%
CCN(CC)CCOc1nc(C)nc2c1oc1ccccc12,-1.5%,-3.1%,i,-1.3%,-0.9%
CCC(=O)Nc1cccc(-c2cn3ccsc3n2)c1,-6.5%,-9.2%,i,2.5%,0.6%
SMILES,DNA Pol III inh,ERK AVP block,TsaE inh,BRCT inh red,BRCT inh green
c1ccc(-c2csc(-c3nc4ccccc4[nH]3)n2)cc1,nt,1.26µM*,nt,-1.5%,?
O=C(CSc1nc(-c2ccccc2)cs1)NC(=O)NCc1ccco1,3.9%,25.1µM*,i,-0.2%,2.3%
COc1ccc2[nH]cc(CCNc3cc(-c4ccccc4Cl)ncn3)c2c1,-8.1%,?,i,-0.1%,-0.1%
CN(C)C(=O)c1ccc(-c2ccc3ncnc(NCc4ccccc4)c3c2)cc1,-1.7%,25.1µM*,i,-1.7%,-1.9%
C[C@@H]1O[C@@H](OC[C@@H]2O[C@@H](Oc3c(-c4ccc(O)c(O)c4)oc4cc(O)cc(O)c4c3=O)[C@H](O)[C@H](O)[C@@H]2O)[C@H](O)[C@H](O)[C@@H]1O,-6.2%,nt,i,nt,nt
COc1ccc(NC(=O)N2CC3(CCN(C(=O)c4ccncc4)CC3)C2)cc1,0.3%,-8.6%,i,-1.0%,2.1%
Cc1nc(Nc2ccncc2)c2oc3ccccc3c2n1,-16.9%,-20.9%,i,-1.6%,-1.1%
Nc1nc(Cl)nc2c1ncn2[C@@H]1O[C@@H](CO)[C@@H](O)[C@H]1O,-2.2%,12.6µM*,i,-0.8%,-2.9%
CCCCCn1c(=N)n(CC(O)COc2ccccc2OC)c2ccccc21 (configuration not stated),-12.6%,12.6µM*,i,-3.3%,10.3%
OC[C@H]1O[C@H](n2cnc3c(NC4CCCC4)nc(Cl)nc32)[C@@H](O)[C@@H]1O,-7.1%,?,i,2.5%,-1.5%
CC(=O)[C@@]1(O)Cc2c(O)c3c(c(O)c2[C@H](O[C@H]2C[C@H](N)[C@H](O)[C@H](C)O2)C1)C(=O)c1ccccc1C3=O,3.98µM*,?,50.1µM*,12.6µM*,-24.9%
CC(C)(C)/C(O)=C(/C#N)c1nc2ccccc2[nH]1,-5.0%,20µM*,i,-0.7%,-1.8%
COCCn1c(C)cc(C(=O)CSc2nc3ccccc3c(=O)[nH]2)c1C,-3.0%,-6.3%,i,-2.5%,6.3%
CC(C)CCNC(=O)NC(=O)CSc1nnc(COc2ccccc2Cl)o1,-3.4%,-12.5%,i,-0.9%,-1.3%
COc1cc2c(cc1OC)-c1cc(OCc3cccnc3)nc(=O)n1CC2,-4.2%,12.6µM*,i,-2.1%,3.8%
c1coc(-c2nc3ccccc3nc2-c2ccco2)c1,25.1µM*,-6.3%,i,-3.0%,-3.1%
CC1(C)[C@@H](O)CC[C@@]2(C)[C@H]1CC[C@]1(C)[C@H]2C(=O)C=C2[C@@H]3C[C@@](C)(C(=O)O)CC[C@]3(C)CC[C@@]21C,-7.5%,nt,i,nt,nt
Cc1cc(-c2ccc(N=Nc3ccc4c(S(=O)(=O)O)cc(S(=O)(=O)O)c(N)c4c3O)c(C)c2)ccc1N=Nc1ccc2c(S(=O)(=O)O)cc(S(=O)(=O)O)c(N)c2c1O,7.94µM*,25.1µM*,79.4µM*,?,31.6µM*
COC(=O)c1ccc(NC(=O)C2CCCN2S(=O)(=O)c2ccc(C)cc2)cc1 (configuration not stated),-2.0%,25.1µM*,i,0.1%,-0.1%
O=C1C[C@@H](O)[C@@H](O)[C@H]2[C@@H]3C(=O)N(Cc4ccccc4)C(=O)[C@@H]3CC[C@H]12,nt,4.4%[11.5 µM],nt,0.0%[15.4 µM],-0.7%[15.4 µM]
COc1ccc(CC(=O)Nc2cccc(-c3nnc(-c4cccc(C)c4)o3)c2)cc1OC,-7.6%,3.16µM*,i,-0.1%,1.3%
COC(=O)c1[nH]c2ccc(C)cc2c1NC(=O)CN1CCN(c2ccc(F)cc2)CC1,-0.7%,-18.3%,i,0.3%,-2.0%
C=C1C(=O)O[C@H]2C[C@@]3(C)CCCC(=C)[C@@H]3C[C@H]12,-0.7%,nt,i,nt,nt
